Inconclusive results are not listed. A number with no mark means an inactive call. Active and inactive are the calls of the source. The call rests on the fitted dose curve; in most records, active means well fitted inhibition curve with a large enough effect; inconclusive means small, poorly fitted or top-dose-only effect; inactive means flat fitted curve, though single readings scatter.
These compounds were tested against Galactokinase (Homo sapiens) (UniProt P51570) (assay: qHTS for Inhibitors of Human Galactokinase (GALK): SAR round 3). Details: ADP detection luminescence, 1 h; series mostly up to 57.5 µM; activity change, negative = inhibition: at the top concentration.
Chain of Galactokinase (Homo sapiens) (P51570 whole entry, looked up): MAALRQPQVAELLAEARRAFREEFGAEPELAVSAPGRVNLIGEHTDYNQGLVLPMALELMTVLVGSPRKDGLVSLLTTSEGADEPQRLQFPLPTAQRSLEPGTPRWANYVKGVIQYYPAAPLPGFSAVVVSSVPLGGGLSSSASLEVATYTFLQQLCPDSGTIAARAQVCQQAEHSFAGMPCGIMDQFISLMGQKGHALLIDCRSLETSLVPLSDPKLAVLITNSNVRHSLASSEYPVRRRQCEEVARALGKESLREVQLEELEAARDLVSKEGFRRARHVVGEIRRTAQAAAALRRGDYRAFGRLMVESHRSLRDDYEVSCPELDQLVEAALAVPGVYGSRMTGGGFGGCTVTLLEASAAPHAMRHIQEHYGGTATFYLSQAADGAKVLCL
How it was run: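 Cherry-picked actives were retested in quantitative dose format against 5 nM human galactokinase, using 100 µM galactose and 35 µM ATP at pH 8.0 (HEPES, MgCl2, NaCl). After 1 h at room temperature, product was quantified by luminescence.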

Compound	Potency	activity change, negative = inhibition [%]
CCC1CCC2(C1)N=C(Nc1nc3ccccc3o1)NC1=C2C(=O)CCC1 (stereo not drawn)	inactive	–
O=C1CCCC2=C1C(c1[nH]ncc1Cl)NC(=NCc1nccs1)N2 (stereo not drawn)	–	3.63
O=C(Nc1ncc([S+](=O)([O-])N2CCOCC2)s1)c1cccc(Br)c1	–	-2.8
O=C1CCCC2CC(Nc3nc4ccccc4o3)CC(c3ccccc3)C12 (stereo not drawn)	–	-0.0792
O=C1CCCC2=C1C1(CCCC1)N=C(Nc1nc3ccccc3n1Cc1ccccc1)N2	–	6.14
O=C1C2=C(CN1Cc1ccccc1)NC(Nc1nc3ccccc3o1)=NC2c1ccccc1Cl (stereo not drawn)	–	-1.63
CC1=C(C(=O)N(C)c2ccccc2C)C(c2ccccc2Br)N=C(Nc2nc3ccccc3o2)N1 (stereo not drawn)	–	-20.2
O=C1CCCC2=C1C1(CCSC1)N=C(Nc1nc3ccccc3o1)N2 (stereo not drawn)	19.3 µM (active)	–
CC(C)CN1CC2=C(C1=O)C(c1ccccc1Cl)N=C(Nc1nc3ccccc3o1)N2 (stereo not drawn)	–	-8.14
O=C1CCCC2=C1C(c1cccc(Cl)c1)N=C(Nc1nc3ccccc3o1)N2 (stereo not drawn)	–	-2.3
CC1=C(C(=O)NC2CC2)C(c2nn(C)cc2Cl)N=C(Nc2nc3ccccc3o2)N1 (stereo not drawn)	–	-29.6
Cc1nc(NC2=NC(c3ccccc3Cl)C3=C(CCCC3=O)N2)oc1C (stereo not drawn)	–	2.17
O=C1CCCC2=C1C1(CCCC1)N=C(Nc1nc3cc(Cl)ccc3o1)N2	–	-24.4
O=c1cc(CN2CCCN(c3ccc(C(F)(F)F)cn3)CC2)nc2ccccn12	–	-2.21
O=C1CCCC2=C1C1(CCSCC1)N=C(Nc1nc3ccccc3o1)N2	3.43 µM (active)	–
O=C1CCCC2=C1C(c1[nH]ncc1Cl)N=C(Nc1ccccn1)N2 (stereo not drawn)	–	0.613
O=C1CCCC2=C1C(c1[nH]ncc1Cl)NC(=NCc1ccco1)N2 (stereo not drawn)	–	-8.02
COc1ccccc1NC(=O)C1=C(C)NC(Nc2nc3ccccc3o2)=NC1c1ccccc1Br (stereo not drawn)	–	-19.2
O=C1CC(c2ccccc2)CC2=C1C1(CCCCC1)N=C(Nc1nc3ccccc3o1)N2 (stereo not drawn)	–	3.27

Compound	Potency	activity change, negative = inhibition [%]
Cc1noc(C)c1S(=O)(=O)Nc1ccc(C(=O)Nc2ccc(OC(F)(F)F)cc2)cc1	–	3.01
COc1ccc2oc(NC3=NC(c4[nH]ncc4Cl)C4=C(CCCC4=O)N3)nc2c1 (stereo not drawn)	–	3
O=C1CCCC2=C1C(c1[nH]ncc1Cl)NC(=NCCc1ccc(O)cc1)N2 (stereo not drawn)	–	3.03
Cc1cccc(C2N=C(Nc3nc4ccccc4o3)NC3=C2C(=O)CCC3)c1 (stereo not drawn)	–	-18
CC1=C(C(=O)Nc2nc3ccccc3s2)C2(CCCC2)N=C(Nc2nc3ccccc3o2)N1	–	-10.2
O=C1CCCC2=C1C(c1[nH]ncc1Cl)NC(=NCCc1cccnc1)N2 (stereo not drawn)	–	1.96
O=C1CCCC2=C1C1(CCCC1)N=C(Nc1nc3ccccc3o1)N2	–	-28.9
O=C1CCCC2=C1C(c1ccccc1I)N=C(Nc1nc3ccccc3o1)N2 (stereo not drawn)	6.11 µM (active)	–
O=C1C2=C(CN1c1ccccc1)NC(Nc1nc3ccccc3o1)=NC2c1ccccc1Cl (stereo not drawn)	–	-6.41
CC1=C(C(=O)Nc2ccon2)C2(CCCC2)N=C(Nc2nc3ccccc3o2)N1	17.2 µM (active)	–
O=C1CCCC2=C1C(c1ccccc1)N=C(Nc1nc3ccccc3o1)N2 (stereo not drawn)	–	-25
O=C1CCCC2=C1C(c1[nH]ncc1Cl)NC(=NCc1ccccn1)N2 (stereo not drawn)	–	1.69
CCOC(=O)c1cnc(NC2=NC(c3ccccc3Cl)C3=C(CCCC3=O)N2)o1 (stereo not drawn)	–	1.33
O=C1CCCC2=C1C(c1[nH]ncc1Cl)NC(=NCc1ccoc1)N2 (stereo not drawn)	–	2.25
O=C1CCCC2=C1C(c1ncccc1Br)N=C(Nc1nc3ccccc3o1)N2 (stereo not drawn)	–	-27.8
CC1=C(C(=O)NC2CC2)C(c2[nH]ncc2Cl)N=C(Nc2nc3ccccc3o2)N1 (stereo not drawn)	–	-24.1
Cc1cccc2oc(NC3=NC(c4[nH]ncc4Cl)C4=C(CCCC4=O)N3)nc12 (stereo not drawn)	inactive	–
CCc1ccc2oc(=O)cc(CN3CCN(c4ccccc4F)CC3)c2c1	–	4.45
O=C1CCCC2=C1C(c1[nH]ncc1Cl)N=C(Nc1nc3cc(Cl)ccc3o1)N2 (stereo not drawn)	–	3.78
